From PubChem BioAssay (NCATS) come the findings set out here.

Structures are written as SMILES. Results filed as inconclusive are left out. Activity calls are given as the source filed them. The call rests on the fitted dose curve; in most records, active means well fitted curve in the direction sought with a large enough effect; inconclusive means small, poorly fitted or top-dose-only effect, or another doubt; inactive means no such curve, though single readings can be large; an effect the other way counts as inactive or inconclusive.

Assay [1] has as its system Zika virus NS2B-NS3 protease (linked construct). Put plainly: Primary screen NINDS Rhodamine qHTS for Zika virus inhibitors (AID 1347160). Further: nearly all actives have a fitted effect of over 55% in size. The method, boiled down:
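Aprotinin served as in-plate control. Conditions: 25 nM linked NS2B-NS3, pH 8.0 Tris buffer, titrated compounds, 15 min preincubation and 15 min reaction with 1.5 microM Rhod110 substrate at room temperature.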
Background: Quantitative high-throughput screening tests each substance at several concentrations.

The target of assay [2] is Calcium and integrin-binding protein 1 (Homo sapiens) (UniProt Q99828). The experiment in a line: Primary qHTS for Identification of Calcium Integrin Binding Protein 1 (CIB1) Competitor (AID 1508620).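 Further: GST tagged CIB1 binding a fluorescein labelled alphaIIb integrin peptide tracer; top concentration of the series differs between compounds.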 The method, boiled down: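 CIB1-GST (1 uM final) and compound incubated 15 min at room temperature before adding FITC-alphaIIb peptide tracer (100 nM final). Competition for binding read by fluorescence polarization (ex 480, em 540) after another 15 min at room temperature.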

Assay [3] concerns the target Glutathione peroxidase 1 (Homo sapiens) (UniProt P07203). The experiment in a line: Primary qHTS Assay for Inhibitors of Recombinant Selenoprotein Glutathione Peroxidase 1 (GPX1) (AID 1845191). Further: nearly all actives have a fitted effect of over 65% in size. The procedure, abridged:
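NADPH consumption tracked by fluorescence at 340/450 nm between t=0 and t=15 min, room temperature. Final mix: 10 nM GPX1, 100 nM glutathione reductase, 1 mM GSH, 0.5 mM NADPH, 0.5 mM cumene hydroperoxide, 0.01% BSA; 30 min compound–enzyme preincubation.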

Assay [4] concerns the target Phospholipid hydroperoxide glutathione peroxidase GPX4 (Homo sapiens) (UniProt P36969). The experiment in a line: Primary qHTS Assay for Inhibitors of Recombinant Selenoprotein Glutathione Peroxidase 4 (GPX4) (AID 1845192). Further: nearly all actives have a fitted effect of over 65% in size. The method, boiled down: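 NADPH consumption followed by fluorescence at 340/450 nm, t=0 and after 15 min at room temperature. Reaction started with cumene hydroperoxide (0.5 mM final) after 30 min compound–GPX4 preincubation; final 200 nM GPX4, 100 nM GR, 1 mM GSH, 0.5 mM NADPH.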

Assay [5] deals with Luciferin 4-monooxygenase (Photinus pyralis) (UniProt P08659). The experiment in a line: Primary firefly luciferase (FLuc) qHTS assay for identification of artifact compounds. (AID 1845220). Further: nearly all actives have a fitted effect of over 60% in size. To be noted: outcome: dose series up to 54.1 µM unless noted. The method, boiled down:
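Compounds sat 15 min at room temperature with 10 uM luciferin and 10 uM ATP (pH 7.6 Tris acetate). Firefly luciferase (10 nM final) was then added, and luminescence was read 5 min later. Data normalized to no-enzyme and DMSO controls were Hill-fitted.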

The nature of assay [6]: Primary fluorescence-based thiol-reactive (MSTI) qHTS assay for identification of artifact compounds. (AID 1845221).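 Further: thiol-reactive compounds lower the probe fluorescence signal; nearly all actives have a fitted effect of over 65% in size.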 The method, boiled down:
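One-hour, room-temperature, dark incubation of compound with 4 uM MSTI in PBS (pH 7.4, 2% DMSO) precedes a fluorescence read at 525 nm excitation, 598 nm emission; Hill-equation fitting yields concentration-response values.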

Assay [7] has as its system Nanoluciferase (engineered Oplophorus gracilirostris luciferase). Put plainly: Primary Nanoluciferase (NLuc) qHTS assay for identification of artifact compounds. (AID 1845222). The method, boiled down: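 Luminescence from secreted NLuc (filtered, 1:55-diluted S16 cell medium) read 5 min after Nano-Glo substrate; compounds preincubated 15 min, RT. Hill fits of inhibition normalized to DMSO and no-enzyme.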

Assay [8] in a line: Primary redox qHTS assay for identification of artifact compounds. (AID 1845223). The method, boiled down: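 Redox-cycling detection via DTT (250 uM final) oxidation coupled to Amplex Red (25 uM)/HRP (250 mU/mL) in HBSS. 15 min preincubation plus 30 min after DTT, room temperature. Ex/Em 525/598 nm; 4-parameter Hill fit against DMSO and 10 uM DA3003.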
The subject of another assay is JEG-3. The experiment in a line: Primary qHTS to identify gynecologic anti-cancer compounds using libraries of approved drugs and bioactive compounds (AID 1345084). Further: nearly all actives have a fitted effect of over 55% in size. Further: potency means the concentration at half of the fitted maximal effect. To be noted: Gynecologic cancer cell panel viability, ATPlite luminescence, 48 h; series mostly up to 57.5 µM. The procedure, abridged: (§1)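 In this quantitative HTS, cell killing is estimated from loss of ATP-dependent luciferase light. Cells see five compound concentrations over a 48 h exposure.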

For another assay, the system named is OV90. Described as above. To be noted: Gynecologic cancer cell panel viability, ATPlite luminescence, 48 h; series mostly up to 57.5 µM. The method, boiled down: as §1
For orientation: In ATP-based viability assays light output follows the ATP content of the culture.

A further assay has as its system NIH3T3. Put plainly: Cytotoxic Profiling of Annotated Libraries Using Quantitative High-Throughput Screening (AID 1296008). Further: nearly all actives have a fitted effect of over 60% in size. To be noted: Five cell lines viability, CellTiter-Glo ATP luminescence, 48-72 h; max response: active compounds read low. The method, boiled down: (§2)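 Cytotoxicity was measured as CellTiter-Glo ATP luminescence, read after 10 min at room temperature. Compound treatment of the cells lasted 48 or 72 hr at 37 degrees Celsius in a qHTS format.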

The next assay has as its system C33A. Put plainly: Primary qHTS to identify gynecologic anti-cancer compounds using libraries of approved drugs and bioactive compounds (AID 1345084). Further: nearly all actives have a fitted effect of over 55% in size. Further: potency means the concentration at half of the fitted maximal effect. To be noted: Gynecologic cancer cell panel viability, ATPlite luminescence, 48 h; series mostly up to 57.5 µM. The procedure, abridged: as §1
The test system of the next assay is Es-2. The assay is described as above. As to conditions: Gynecologic cancer cell panel viability, ATPlite luminescence, 48 h; series mostly up to 57.5 µM. The method, boiled down: as §1
For another assay, the system named is Hek293T. The description is as above. To be noted: Gynecologic cancer cell panel viability, ATPlite luminescence, 48 h, control line for the selectivity index; series mostly up to 57.5 µM. The procedure, abridged: as §1
A further assay concerns PA-1. The description is as above. As to conditions: Gynecologic cancer cell panel viability, ATPlite luminescence, 48 h; series mostly up to 57.5 µM. The method, boiled down:
as §1

A further assay deals with Tov-21-G. The description is as above. To be noted: Gynecologic cancer cell panel viability, ATPlite luminescence, 48 h; series mostly up to 57.5 µM. The method, boiled down: as §1
The next assay concerns Tov112D. The description is as above. To be noted: Gynecologic cancer cell panel viability, ATPlite luminescence, 48 h; series mostly up to 57.5 µM. The procedure, abridged: as §1
The test system of a further assay is CAOV3. The description is as above. As to conditions: Gynecologic cancer cell panel viability, ATPlite luminescence, 48 h; series mostly up to 57.5 µM. The method, boiled down:
as §1

For the next assay, the system named is HaCat. The experiment in a line: Cytotoxic Profiling of Annotated Libraries Using Quantitative High-Throughput Screening (AID 1296008). Further: nearly all actives have a fitted effect of over 60% in size. As to conditions: Five cell lines viability, CellTiter-Glo ATP luminescence, 48-72 h; max response: active compounds read low. The method, boiled down:
as §2

The next assay relates to CASKI. Put plainly: Primary qHTS to identify gynecologic anti-cancer compounds using libraries of approved drugs and bioactive compounds (AID 1345084). Further: nearly all actives have a fitted effect of over 55% in size. Further: potency means the concentration at half of the fitted maximal effect. To be noted: Gynecologic cancer cell panel viability, ATPlite luminescence, 48 h; series mostly up to 57.5 µM. The procedure, abridged: as §1

Sequence of Phospholipid hydroperoxide glutathione peroxidase GPX4 (Homo sapiens) (P36969 whole entry, looked up): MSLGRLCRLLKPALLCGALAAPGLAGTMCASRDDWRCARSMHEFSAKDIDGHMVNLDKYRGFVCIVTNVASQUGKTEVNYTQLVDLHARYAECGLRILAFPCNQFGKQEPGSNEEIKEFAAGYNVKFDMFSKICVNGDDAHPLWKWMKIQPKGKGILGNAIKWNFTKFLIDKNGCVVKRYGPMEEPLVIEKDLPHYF
Sequence of Glutathione peroxidase 1 (Homo sapiens) (P07203 whole entry, looked up): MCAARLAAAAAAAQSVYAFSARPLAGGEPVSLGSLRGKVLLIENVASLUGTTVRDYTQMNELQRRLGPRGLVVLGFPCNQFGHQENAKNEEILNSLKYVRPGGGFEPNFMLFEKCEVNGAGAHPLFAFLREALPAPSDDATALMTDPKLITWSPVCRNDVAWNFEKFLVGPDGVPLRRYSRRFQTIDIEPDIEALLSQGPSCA
Sequence of Calcium and integrin-binding protein 1 (Homo sapiens) (Q99828 whole entry, looked up): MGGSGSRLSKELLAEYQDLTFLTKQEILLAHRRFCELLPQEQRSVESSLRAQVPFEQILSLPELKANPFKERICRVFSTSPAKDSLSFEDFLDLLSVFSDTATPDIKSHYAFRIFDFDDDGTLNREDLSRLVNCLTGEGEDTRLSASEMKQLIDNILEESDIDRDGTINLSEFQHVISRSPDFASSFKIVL

On to `C/C(=C\c1csc(C)n1)[C@@H]1C[C@@H]2O[C@@H]2CCC[C@H](C)[C@H](O)[C@@H](C)C(=O)C(C)(C)[C@@H](O)CC(=O)O1`, for which the Potency entry in assay [1], in assay [2], in assay [3], in assay [4], in [6] and in assay [7] was “inactive” in each case. Besides, the Potency entry (in assay [8]; with JEG-3; with OV90) was “inactive” each time. The compound was classed as inactive in assay [5].
For `C[C@]12CC[C@H](O[C@@H]3O[C@H](CO)[C@@H](O)[C@H](O)[C@H]3O)CC1CC[C@@H]1C2CC[C@]2(C)[C@@H](C3=CC(=O)OC3)CC[C@]12O` (some centres not stated), the Potency entry in [1], in assay [2], in assay [3], in assay [4], in assay [6] and in assay [7] was “inactive” each time. Also, the Potency result (in assay [8]; in the assay on OV90) was “inactive” each time. For the same compound, the outcome in assay [5] was “inactive [at 25.7 µM]”. Also, in the assay on NIH3T3, the compound was classed as inactive. Further, the Potency in the assay with C33A was 5.62 µM (active); with Es-2 it was 10 µM (active); with Hek293T, 7.94 µM (active); in the assay with PA-1, 7.94 µM (active); in the assay with Tov-21-G, 5.01 µM (active); in the assay with Tov112D, 3.16 µM (active).
As for `CC(C)C(=O)O[C@H]1[C@@H]2[C@H](C)C(=O)O[C@@H]2C[C@@H](C)[C@@H]2C=CC(=O)[C@]21C`, the Potency result (in assay [1]; in assay [3]; in assay [4]; in [7]; in assay [8]; in the assay on CAOV3) was “inactive” each time. For the same compound, the call in assay [5] was inactive. For the same compound, the Potency was 7.94 µM (active) in the assay with Hek293T, 10 µM (active) with JEG-3 and 10 µM (active) in the assay with Tov-21-G.
In the case of `Cc1ccc(-n2nccn2)c(C(=O)N2CCN(c3nc4cc(Cl)ccc4o3)CCC2C)c1` (configuration not stated), the Potency result (in assay [1]; in assay [2]; in [4]; in [7]; in the assay on C33A; in the assay with CAOV3) was “inactive” in each case. Also, the Potency result in the assay with CASKI, with Es-2, with Hek293T, in the assay on JEG-3, with OV90 and with Tov-21-G was “inactive” each time. For the same compound, the Potency result with Tov112D was “inactive”. The compound was called inactive (in assay [5]; in the assay with HaCat; in the assay on NIH3T3).
